“And” between values parts separate entries of the source, which are not always exact repeats. Equal entries are not always repeated. The source made the active and inactive calls.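 How the source made its calls: active means fitted half-maximal concentration AC50 at or below ten times the highest valid tested dose, with signal falling as DNA is displaced (actives reach about 34 µM in these data); inconclusive means flat fit at moderate signal loss, or poor fit quality; inactive means the rest, including signal rising instead of falling.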
Assay: DNA intercalators displacing acridine orange, dose response, artefact control for KSHV LANA DNA-binding inhibitor project, biochemical, fluorescence polarization, cherry-picked samples, set 2 (AID 504727)
Details: AC50: Acridine orange-DNA displacement; series mostly up to 35 µM

SMILES	AC50
O=C(CN1CC[C@@]2(O)CCCC[C@H]2[C@@H]1c1ccc(F)cc1)NCc1ccco1	inactive
Cc1ccc2cccc(OCC(=O)NCCC3=CCCCC3)c2n1	inactive
COc1ccc(/C=C/c2cc(C(F)(F)F)[nH]c(=O)n2)cc1OC	inactive
CC(C)Cn1c(N)c(C(=O)CSc2nnc(-c3ccco3)n2C)c(=O)n(C)c1=O	inactive
COc1ccc2ccccc2c1C(O)c1nccn1C (stereo unspecified)	4.01 µM (active)
CC(=O)N/C(=N\OCc1ccc(Br)cc1)c1nonc1NC(C)=O	inactive
COCCN(CCOC)Cc1c(O)ccc2c1O/C(=C\c1ccco1)C2=O	27.5 µM (active)
Cn1c(N)c(C(=O)COC(=O)c2ccc(Cl)c(S(=O)(=O)N3CCCC3)c2)c(=O)n(C)c1=O	inactive
Clc1ccc(-c2nnc3sc(-c4ccc(Br)o4)nn23)cc1	inactive
O=c1nc(N2CCOCC2)ccn1-c1nc(-c2ccccc2)sc1-c1ccccc1	inactive
Nc1cc(N)nc(SCC(=O)N2CCCCC2)n1	inactive
NC(=S)NN=Cc1ccc(-c2ccc(S(=O)(=O)Nc3ncccn3)cc2)o1	inactive
O=C(CSc1cccc2cccnc12)N/N=C/c1ccc(O)cc1	inactive
CCOC(=O)c1ccc[n+](CC(=O)c2ccc(OC)cc2)c1	inactive
CCn1c(CN2CCCCC2)nc2cc(S(=O)(=O)N3CCCCC3)ccc21	inactive
CCN(CC(=O)NCc1cccs1)C(=O)c1ccc(S(=O)(=O)Nc2ccccc2C)cc1	inactive
O=S(=O)(O)c1cccc2cccc(Nc3ccccc3)c12	inactive
NC(=O)c1ccc(NC(=O)C2COc3ccccc3O2)cc1 (stereo unspecified)	inactive
Cc1ccccc1NC(=O)CN1C(=O)N/C(=C\c2cccn2-c2cccc(C(=O)O)c2)C1=O	inactive
C[n+]1c2cc(N)ccc2cc2ccc(N)cc21	1.66 µM (active) and 2.31 µM (active)
NS(=O)(=O)c1cc(C(=O)NC2CCSc3ccccc32)ccc1Cl (stereo unspecified)	inactive

— PubChem BioAssay AID504727 (Broad Institute, 2011)
